Residue numbers refer to the chain shown, from its start. In all, about 24,000 sequences were measured (“enrichment r”: median about 0.99, highest 2% from about 3.7 on). What follows is part of a selection rich in the highest values, with near analogues and random picks from the rest.
T1: UNK ZnF1-3 (human, UniProt Q9C0B0 31-174)
T1 sequence: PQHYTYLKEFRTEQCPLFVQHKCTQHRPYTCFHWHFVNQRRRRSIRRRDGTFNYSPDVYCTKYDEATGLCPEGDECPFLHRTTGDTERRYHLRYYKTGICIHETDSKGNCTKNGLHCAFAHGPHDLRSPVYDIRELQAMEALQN

B1: 19988787_19988907_277_5pUTR_ENSG00000144566_ENST00000273047|human|control|control (ssRNA)
RNA: GGGAGUUCUACAGUCCGACGAUCCGGCGUCGCCUGCUCUUAGCGCCGCUCCCCUCACACUGGACUGUGCGGGGCUCGUGCCGUGGUGCCGCCCCUGUCGGGCUCCGUCUCCGCCUCUCGCCGCUCCCCCUUCCUCUUUCCUUUCAACAGAGGAUUGAGCAUCA
B2: 178098831_178098951_708_CDS_ENSG00000116044_ENST00000397062|human|control|control (ssRNA)
RNA: GGGAGUUCUACAGUCCGACGAUCGAAAAAGGCUUUCUCUUGCUCCUUUUGGAGUUGUUCUUGUCUUUCCUUUUCAAGUUUUUUCUGUUUUUCCAGCUCAUACUCUUUCCGUCGCUGACUGAAGUCAAAUACUUCUCGACUUACCAACAGAGGAUUGAGCAUCA
B3: chr10:1038518:1038519:+_ENSG00000107937_ENST00000545048|hu_hu|hu_hu_hu_mus_False|68_68 (ssRNA)
RNA: GGGAGUUCUACAGUCCGACGAUCCAGUCUGUCAUGGUAAUUCUGUUGAGUAAAUUUGACUUUUCUCAUGUAAAAAUGUCGAAUCCGAUGAAUUUGAUAAUGUUUAUGAAUAACCGUUGGAGUCUUUCGUUGAGUCUUGGAUAACAACAGAGGAUUGAGCAUCA
B4: chr8:30550554:30550555:-_ENSG00000104687_ENST00000414019|hu_mus|FALSE|FALSE (ssRNA)
RNA: GGGAGUUCUACAGUCCGACGAUCGCCGGCAUUCUCCAGUUCCUCGGUGCAGUUGGAACUGAUGAGUGAAUCAAAAUUUCUCAGUACCUUAUCAUGCCUGAUCAUAAGAGAUGUCUUGGAGCCCAGGGCAGAGAGGAUGCCCGCCAACAGAGGAUUGAGCAUCA
B5: chr6:106728040:106728041:+_ENSMUSG00000013736_ENSMUST00000057578|mus_mus|FALSE|FALSE (ssRNA)
RNA: GGGAGUUCUACAGUCCGACGAUCAGGAGCCACACCAAGAUCAUAGAUCAGGUGGAUCAAAUGGUUUACAUGGUCACCAGUAAGAAUUUUCUUCAGUUCUACCCAAAUCCUCUCUCCUGAUAUUCCAGCCAAACCUUUGGCAUUCAACAGAGGAUUGAGCAUCA
B6: chr22:19452774:19452775:-_ENSG00000070010_ENST00000399523|hu_hu|hu_hu_hu_mus_False|88_108 (ssRNA)
RNA: GGGAGUUCUACAGUCCGACGAUCCUUUUCAUUAUAGUUGAUAGCAAUCACAUCCCCAGUCGUCAGACAGGCGAAGUUUCUCAAUGCAUUUUCUAAUACCGCUUUAGGGUUGGUAAUAUCCAGGAAGUCUGGGCUCUGAGGCUGCAACAGAGGAUUGAGCAUCA
B7: chr7:148083511:148083512:+_ENSMUSG00000025487_ENSMUST00000026560|mus_mus|motif|central (ssRNA)
RNA: GGGAGUUCUACAGUCCGACGAUCCAAAUCCAGCACUCGCGGCUGCACCCACGUCAUGUGAACCCGCUUGUCCACCUCGUCGGUGCUGCCUCUCACCAGCCCCACCGAGAGUGCCUUCAUCACCAGCAACUCCACCUUGUUGACCAACAGAGGAUUGAGCAUCA
B8: 118497214_118499730_2480_CDS_ENSG00000065183_ENST00000349139|human|control|control (ssRNA)
RNA: GGGAGUUCUACAGUCCGACGAUCAUAAGAGAAAGGCAGCACAAGUAGAGAUUCUUCCAGCUCACUCGACUUGAUCCCUUUAAAAAUCUCUAAUACAUAAGCUGAAGGUGAGAUACUGCCAUAAGCCAUUAGGAUGGGGUUGCUCAACAGAGGAUUGAGCAUCA
B9: chr9:127911758:127911759:-_ENSG00000119414_ENST00000373547|hu_mus|motif|central (ssRNA)
RNA: GGGAGUUCUACAGUCCGACGAUCUCUCAAACGAGUCCAAGGUGGGGUAGGAGGAGUGACAAAACUGAUAGAAAAACACUGCGGUUGACACCAUAACAAACAAUAAAUUUAGAUAAUUUAAAAUUAAAAAAAAAGGCAAGAGGCCAACAGAGGAUUGAGCAUCA
B10: chr12:48362563:48362564:+_ENSG00000134291_ENST00000256686|hu_hu|hu_hu_hu_mus_False|1_68 (ssRNA)
RNA: GGGAGUUCUACAGUCCGACGAUCUCCGUCAAGCCCUUCGAUAGACCCUUGCGGGGGAAACUGUAAUAAUUCUAACUGGGGAAGGAAAAGAAACGCCAAAAACUUUCCAAAAAGCGGGGGUGGGGUGAGGCGGGAGGUUGGGAACAACAGAGGAUUGAGCAUCA
B11: chr16:46836887:46836888:-_ENSG00000155330_ENST00000285697|hu_mus|motif|central (ssRNA)
RNA: GGGAGUUCUACAGUCCGACGAUCACCAACAGAGUUUGAAGACAAAUAUCAGAGAAUAAGUCUUUGAUUGAUAAUUUUUCGGUUUAUUUCUGCCAAGGCAACUGAAAACACGAAAGCCUUCUCAUCAGAGAGGUUAGCAUAGAUCAACAGAGGAUUGAGCAUCA
B12: chr12:48362563:48362564:+_ENSG00000134291_ENST00000256686|hu_hu|hu_hu_hu_mus_False|68_108 (ssRNA)
RNA: GGGAGUUCUACAGUCCGACGAUCUCCGAAGGGUGAAUCGAUAGACCCUUGCGGGGGAAACUGUAAUAAUUCUAACUGGGGAAGGAAAAGAAACGCCAAAAACUUUCCAAAAAGCGGGGGUGGGGUGAGGCGGGAGGGGGAGGUCAACAGAGGAUUGAGCAUCA
B13: chr9:127911758:127911759:-_ENSG00000119414_ENST00000373547|hu_mus|FALSE|FALSE (ssRNA)
RNA: B9 RNA with G82U, G83A
B14: chr12:48362563:48362564:+_ENSG00000134291_ENST00000256686|hu_hu|hu_hu_hu_mus_False|68_68 (ssRNA)
RNA: B10 RNA with U137G, U138G, G140A, A142G, A143U

Each binder was assayed against T1, UNK ZnF1-3 (assay: nsRBNS (natural sequence RNA bind-n-seq); RBNS binding buffer (assumed for nsRBNS): 25 mM Tris pH 7.5, 150 mM KCl, 3 mM MgCl2, 0.01% Triton X-100, 500 ug/ml BSA, 20 U/ml SUPERase-In, 4 C; UNK is unkempt and MSI1 is Musashi-1; names of the RNAs are library labels; protein concentration not given here; high values mean tight binding).
For B1, the binding signal was 0.72 enrichment R.
B2 gave a binding signal of 0.134 enrichment R.
In the case of B3, the binding signal is reported as 0.535 enrichment R.
B4 showed a binding signal of 1.28 enrichment R.
Binder B5 has a binding signal of 0.982 enrichment R.
For B6, the binding signal was 0.864 enrichment R.
B7 was tested, and the binding signal was 0.75 enrichment R.
B8 showed a binding signal of 1.8 enrichment R.
Work on B9 yielded a binding signal of 14 enrichment R.
B10 was tested, and the binding signal was 3.33 enrichment R.
Work on B11 yielded a binding signal of 0.868 enrichment R.
B12 was tested, and the binding signal was 3.2 enrichment R.
For B13, the binding signal was 10.5 enrichment R.
Work on B14 yielded a binding signal of 4.07 enrichment R.

From article PMC12136788
